Several values for one entry are separate records, joined by “and”; a condition that tells them apart may be missing. Identical values can stand only once. Inconclusive results are not listed. Activity calls are given as the source filed them. Unless noted, the call rests on the fitted dose curve; in most records, active means well fitted curve in the direction sought with a large enough effect; inconclusive means small, poorly fitted or top-dose-only effect, or another doubt; inactive means no such curve, though single readings can be large; an effect the other way counts as inactive or inconclusive.
How the values were obtained:
[1] = Viability counterscreen for agonist of constitutive androstane receptor (CAR) against the NCATS DSHEA and TCM libraries (AID 1794838); further: 0% is about no effect
How it was run: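 HepG2-CYP2B6-hCAR cells (2,500/well) attached 5 h, then got compounds plus 0.75 uM PK11195 final. After 24 h at 37C, viability read by CellTiter-Fluor fluorescence (Ex/Em 405/540 nm).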

[2] = biological target: Nuclear receptor subfamily 1 group I member 3 (Homo sapiens) (UniProt Q14994); assay: Primary qHTS for agonist of constitutive androstane receptor (CAR) against the NCATS DSHEA and TCM libraries (AID 1794839);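 further: HepG2 cells expressing human CAR with a CYP2B6 reporter plus PK11195 antagonist; 0% is about no effect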
Sequence of Nuclear receptor subfamily 1 group I member 3 (Homo sapiens) (Q14994 whole entry, looked up): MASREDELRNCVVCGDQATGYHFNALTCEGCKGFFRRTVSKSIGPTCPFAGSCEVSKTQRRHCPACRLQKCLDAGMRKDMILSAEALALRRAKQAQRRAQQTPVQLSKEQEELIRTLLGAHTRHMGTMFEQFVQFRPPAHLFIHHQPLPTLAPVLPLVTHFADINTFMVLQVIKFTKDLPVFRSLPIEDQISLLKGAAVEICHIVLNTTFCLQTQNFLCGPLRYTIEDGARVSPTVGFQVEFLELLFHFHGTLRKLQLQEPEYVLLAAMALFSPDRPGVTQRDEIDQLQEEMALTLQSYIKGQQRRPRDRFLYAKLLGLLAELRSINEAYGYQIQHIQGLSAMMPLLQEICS
How it was run: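 HepG2-CYP2B6-hCAR cells (2,500/well) were attached for 5 h, then treated for 24 h at 37 °C with compounds plus 0.75 µM PK11195. Luciferase luminescence (ONE-Glo) was read, with CellTiter-Fluor viability (Ex/Em 405/540 nm).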

[3] = HepG2 viability counterscreen (readout 2: ATP content) against the NCATS DSHEA and TCM libraries (AID 1794840);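 further: HepG2 cells exposed to substances for about 24 h; 0% is about no effect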
How it was run: (§1)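 HepG2 cells (1,000 cells/well) attached ~4 h, then treated ~24 h at 37C with substances. Protease activity read by GF-AFC (25 uM final, 30 min, Ex/Em 380/510 nm); ATP content then by CellTiter-Glo luminescence.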

[4] = HepG2 viability counterscreen (readout 1: protease activity) against the NCATS DSHEA and TCM libraries (AID 1794841);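 further: cells exposed to compounds for about 24 h before the protease read; 0% is about no effect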
How it was run: as §1

[5] = biological target: Cytochrome P450 2D6 (Homo sapiens) (UniProt P10635); assay: qHTS for inhibitors of CYP2D6 against the NCATS DSHEA and TCM libraries (AID 1919972); further: on the % scale 0 is the no-effect control and ±100 the full control effect
Sequence of Cytochrome P450 2D6 (Homo sapiens) (P10635 whole entry, looked up): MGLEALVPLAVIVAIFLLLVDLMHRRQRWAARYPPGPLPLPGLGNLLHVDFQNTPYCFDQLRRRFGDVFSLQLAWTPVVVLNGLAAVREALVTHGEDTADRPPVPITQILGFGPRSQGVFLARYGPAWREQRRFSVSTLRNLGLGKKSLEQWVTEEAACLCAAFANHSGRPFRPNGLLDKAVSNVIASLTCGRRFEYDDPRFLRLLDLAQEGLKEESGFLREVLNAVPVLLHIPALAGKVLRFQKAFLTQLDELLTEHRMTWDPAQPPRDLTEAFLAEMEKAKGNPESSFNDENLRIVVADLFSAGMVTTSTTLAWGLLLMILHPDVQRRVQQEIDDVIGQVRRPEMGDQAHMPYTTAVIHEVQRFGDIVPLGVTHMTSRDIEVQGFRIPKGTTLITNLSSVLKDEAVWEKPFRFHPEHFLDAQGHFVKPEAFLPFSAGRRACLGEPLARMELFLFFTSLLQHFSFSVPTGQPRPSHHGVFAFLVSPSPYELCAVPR
How it was run: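 qHTS, concentration–response format with most substances from 19.5 nM. CYP2D6 + pro-luciferin substrate, 15 min with compound, then 1x NADPH regen, 30–45 min RT dark. Glo detection 30 min, luminescence. Quinidine control.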

[6] = biological target: Cytochrome P450 2C9 (Homo sapiens) (UniProt P11712); assay: qHTS for inhibitors of CYP2C9 against the NCATS DSHEA and TCM libraries (AID 1919973);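 further: luminogenic pro-luciferin CYP2C9 substrate turned into luciferin with NADPH regeneration; series mostly up to about 34 µM; on the % scale 0 is the no-effect control and ±100 the full control effect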
Sequence of Cytochrome P450 2C9 (Homo sapiens) (P11712 whole entry, looked up): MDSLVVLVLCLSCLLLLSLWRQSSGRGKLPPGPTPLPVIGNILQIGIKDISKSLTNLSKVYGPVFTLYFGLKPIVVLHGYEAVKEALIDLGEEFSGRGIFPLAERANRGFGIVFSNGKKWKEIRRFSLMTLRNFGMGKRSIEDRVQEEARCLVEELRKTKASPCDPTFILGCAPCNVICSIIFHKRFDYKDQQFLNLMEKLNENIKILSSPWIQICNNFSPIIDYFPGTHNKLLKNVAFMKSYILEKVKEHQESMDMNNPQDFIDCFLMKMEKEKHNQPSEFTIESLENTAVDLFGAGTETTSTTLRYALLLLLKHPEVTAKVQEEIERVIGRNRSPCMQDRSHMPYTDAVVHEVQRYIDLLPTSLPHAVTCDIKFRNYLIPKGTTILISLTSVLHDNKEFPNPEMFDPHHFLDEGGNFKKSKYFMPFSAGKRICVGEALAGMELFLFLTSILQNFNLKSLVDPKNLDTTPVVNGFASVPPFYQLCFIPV
How it was run: (§2)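 Substances were tested against enzyme with a pro-luciferin substrate; minus-enzyme wells served as background. After NADPH-initiated oxidation (30-45 min, RT), light was generated with P450-Glo reagent.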

[7] = biological target: Cytochrome P450 2C19 (Homo sapiens) (UniProt P33261); assay: qHTS for inhibitors of CYP2C19 against the NCATS DSHEA and TCM libraries (AID 1919974);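 further: luminescence from luciferin released by CYP2C19 oxidation of a pro-luciferin substrate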; further: potency means the concentration at half of the fitted maximal effect; on activity change, negative = inhibition: on the % scale 0 is the no-effect control and ±100 the full control effect
Sequence of Cytochrome P450 2C19 (Homo sapiens) (P33261 whole entry, looked up): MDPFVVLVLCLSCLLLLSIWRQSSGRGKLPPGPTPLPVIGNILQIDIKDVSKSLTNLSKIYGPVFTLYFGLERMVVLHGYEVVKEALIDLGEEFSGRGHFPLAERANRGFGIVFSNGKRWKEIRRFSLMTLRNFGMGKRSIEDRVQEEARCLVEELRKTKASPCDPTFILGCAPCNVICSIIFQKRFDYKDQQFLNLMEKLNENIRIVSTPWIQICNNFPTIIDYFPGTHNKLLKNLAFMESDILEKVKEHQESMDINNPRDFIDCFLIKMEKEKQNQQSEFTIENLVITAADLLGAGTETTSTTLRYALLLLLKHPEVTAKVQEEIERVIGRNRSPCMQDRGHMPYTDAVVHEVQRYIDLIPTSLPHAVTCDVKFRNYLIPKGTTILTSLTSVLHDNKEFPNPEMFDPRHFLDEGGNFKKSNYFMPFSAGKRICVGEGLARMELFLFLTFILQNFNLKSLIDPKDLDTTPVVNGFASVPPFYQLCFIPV
How it was run: as §2

[8] = KB-3-1 P-gp reporter qHTS against the NCATS DSHEA and TCM libraries (AID 1919975); further: 0% is about no effect
How it was run: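 Parental KB-3-1 human cervical adenocarcinoma cells (500 cells/well, DMEM + 10% FBS) were treated with substances for ~72 h at 37C; viability was read by CellTiter-Glo luminescence.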

[9] = qHTS Counterscreen for compound interference against the NCATS DSHEA and TCM libraries (AID 1919978); settings: firefly luciferase detection reagent interference, luminescence; further: % of control where 0% means no effect
How it was run: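 D-luciferin (1 uM final) or 100 mM potassium phosphate buffer alone was preincubated 15 min at RT with compounds (19.5 nM to 39.8 uM final). Luciferin detection reagent was then added and luminescence read after 30 min at RT.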

[10] = Dual reporter qHTS for agonist of Pregnane X Receptor (hPXR) against the NCATS DSHEA and TCM libraries: Fluorescence readout (AID 1920058); further: 0% is about no effect
How it was run: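 Fluorescence read-out for cell viability: CellTiter-Fluor, 1 h at 37 °C, Ex/Em 405/540 nm. This followed ~24 h treatment of hPXR-Luc HepG2 cells with substances in agonist mode.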

[11] = biological target: Nuclear receptor subfamily 1 group I member 2 (Homo sapiens) (UniProt O75469); assay: Dual reporter qHTS for agonist of Pregnane X Receptor (hPXR) against the NCATS DSHEA and TCM libraries: Luminescence readout (AID 1920059); further: 0% is about no effect
Sequence of Nuclear receptor subfamily 1 group I member 2 (Homo sapiens) (O75469 whole entry, looked up): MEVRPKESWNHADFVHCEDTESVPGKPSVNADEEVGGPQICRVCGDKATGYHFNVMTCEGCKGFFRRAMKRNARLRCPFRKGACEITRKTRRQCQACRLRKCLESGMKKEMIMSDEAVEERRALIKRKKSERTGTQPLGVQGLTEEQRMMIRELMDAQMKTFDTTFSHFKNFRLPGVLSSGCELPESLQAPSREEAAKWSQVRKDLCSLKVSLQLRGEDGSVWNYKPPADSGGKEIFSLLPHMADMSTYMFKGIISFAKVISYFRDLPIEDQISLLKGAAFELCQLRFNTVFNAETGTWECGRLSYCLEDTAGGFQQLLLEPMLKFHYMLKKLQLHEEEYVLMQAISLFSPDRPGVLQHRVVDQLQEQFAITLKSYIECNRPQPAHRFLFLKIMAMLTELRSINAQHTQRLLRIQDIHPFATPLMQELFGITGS
How it was run: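 hPXR-Luc HepG2 cells, 2000/well in 5% charcoal-stripped FBS medium, attached 5 h, then exposed 24 h at 37C to compounds. Viability by CellTiter-Fluor, then luciferase luminescence with ONE-Glo.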

[12] = biological target: Nuclear receptor subfamily 1 group I member 2 (Homo sapiens) (UniProt O75469); assay: Dual reporter qHTS for antagonist of Pregnane X Receptor (hPXR) against the NCATS DSHEA and TCM libraries: Luminescence Readout (AID 1920060); further: 0% is about no effect
How it was run: (§3)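 Rifampicin-stimulated (2 uM final) hPXR-luciferase HepG2 cells were treated for 24 h with DSNP/TCM substances. Viability came from CellTiter-Fluor fluorescence, reporter activity from ONE-Glo luminescence.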

[13] = Dual reporter qHTS for antagonist of Pregnane X Receptor (hPXR) against the NCATS DSHEA and TCM libraries: Fluorescence Readout (AID 1920061); further: 0% is about no effect
How it was run: as §3

[14] = biological target: Peroxisome proliferator-activated receptor gamma (Homo sapiens) (UniProt P37231); assay: qHTS assay for small molecule agonists of peroxisome proliferator-activated receptor gamma signaling (AID 588536; active means well fitted curve in the direction sought with a large enough effect in the signal ratio, with a control signal flat, not every such curve was filed as active; the % refers to the signal ratio;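 further: 0% = DMSO basal wells and 100% = rosiglitazone at 2 µM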)
Sequence of Peroxisome proliferator-activated receptor gamma (Homo sapiens) (P37231 whole entry, looked up): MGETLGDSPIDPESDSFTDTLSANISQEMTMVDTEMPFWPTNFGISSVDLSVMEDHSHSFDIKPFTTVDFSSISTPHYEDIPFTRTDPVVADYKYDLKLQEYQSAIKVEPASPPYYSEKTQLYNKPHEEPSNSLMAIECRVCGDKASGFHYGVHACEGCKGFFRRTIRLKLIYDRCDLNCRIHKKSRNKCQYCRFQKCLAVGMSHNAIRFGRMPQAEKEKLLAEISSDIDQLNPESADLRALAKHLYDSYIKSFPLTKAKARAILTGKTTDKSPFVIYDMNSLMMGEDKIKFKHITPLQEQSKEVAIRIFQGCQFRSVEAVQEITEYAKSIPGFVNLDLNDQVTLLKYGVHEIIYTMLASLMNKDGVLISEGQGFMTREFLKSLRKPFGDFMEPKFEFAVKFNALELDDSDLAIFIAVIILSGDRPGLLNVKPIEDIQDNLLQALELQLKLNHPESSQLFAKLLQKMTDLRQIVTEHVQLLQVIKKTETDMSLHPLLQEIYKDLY
How it was run: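 Using GeneBLAzer HEK293 cells, response was quantified by CCF4 fluorescence and normalized between basal DMSO (0%) and rosiglitazone 2 uM (100%); curves yielded half-maximal stimulation concentration and efficacy.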

[15] = biological target: Peroxisome proliferator-activated receptor gamma (Homo sapiens) (UniProt P37231); assay: qHTS assay for small molecule antagonists of peroxisome proliferator-activated receptor gamma signaling (AID 588537; active means well fitted inhibition curve with a large enough effect in the signal ratio, with a control signal flat, not every such curve was filed as active; the % refers to the signal ratio;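 further: reporter cells co-stimulated with 50 nM rosiglitazone agonist during compound treatment; % of control where 0% means no effect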)
How it was run: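 Read-out: CCF4 fluorescence (ex 405, em 460/530 nm) after 2 h at RT. Cells were HEK293 carrying a UAS-bla reporter and treated 16 h at 37 C with compound plus rosiglitazone (50 nM final). Normalized to rosiglitazone and DMSO.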

[16] = biological target: Thyroid hormone receptor beta (Homo sapiens) (UniProt P10828); assay: qHTS assay for small molecule agonists of thyroid hormone receptor beta signaling (AID 588545; calls by dose curve;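 further: 0% = DMSO only and 100% = 10 nM T3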)
Sequence of Thyroid hormone receptor beta (Homo sapiens) (P10828 whole entry, looked up): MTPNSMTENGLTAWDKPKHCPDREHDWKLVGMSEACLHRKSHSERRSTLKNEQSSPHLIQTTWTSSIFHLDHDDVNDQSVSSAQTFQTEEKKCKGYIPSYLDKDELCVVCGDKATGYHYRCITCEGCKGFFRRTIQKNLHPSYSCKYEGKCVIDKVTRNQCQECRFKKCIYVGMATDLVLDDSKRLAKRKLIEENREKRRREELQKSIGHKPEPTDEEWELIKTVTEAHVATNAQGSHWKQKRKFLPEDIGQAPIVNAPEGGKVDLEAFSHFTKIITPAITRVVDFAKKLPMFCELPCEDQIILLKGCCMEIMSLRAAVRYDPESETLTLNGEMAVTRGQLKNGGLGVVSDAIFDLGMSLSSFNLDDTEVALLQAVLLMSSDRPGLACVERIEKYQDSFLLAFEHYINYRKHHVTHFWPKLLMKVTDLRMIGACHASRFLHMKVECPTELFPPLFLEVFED
How it was run: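 Efficacy and EC50 values derive from Hill fits of qHTS titration data, normalized to 10 nM T3 and DMSO-only wells. HEK 293 reporter cells were stimulated for 18 hrs at 37 C, with beta-lactamase activity measured by CCF4 fluorescence.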

[17] = qHTS assay for small molecule antagonists of retinoid X receptor alpha signaling (AID 588546; active means well fitted inhibition curve with a large enough effect in the signal ratio, with a control signal flat, not every such curve was filed as active; the % refers to the signal ratio;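 further: cells stimulated with 9-cis-retinoic acid as agonist; on the % scale 0 is the no-effect control and ±100 the full control effect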); settings: HEK293T RXRa-UAS-bla, beta-lactamase ratio, antagonist mode; measured here: W530 green channel, cytotoxicity proxy
How it was run: (§4)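 Beta-lactamase reporter inhibition, read as CCF4 fluorescence ratio (ex 405, em 460/530 nm) after 2 h at RT. HEK293T UAS-bla cells, 2500/well, were stimulated with 9-cis-RA at 500 or 100 nM final alongside test compound for 18 h at 37 C.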

[18] = biological target: Retinoic acid receptor RXR-alpha (Homo sapiens) (UniProt P19793); assay: as above; settings: HEK293T RXRa-UAS-bla, beta-lactamase ratio, antagonist mode
Sequence of Retinoic acid receptor RXR-alpha (Homo sapiens) (P19793 whole entry, looked up): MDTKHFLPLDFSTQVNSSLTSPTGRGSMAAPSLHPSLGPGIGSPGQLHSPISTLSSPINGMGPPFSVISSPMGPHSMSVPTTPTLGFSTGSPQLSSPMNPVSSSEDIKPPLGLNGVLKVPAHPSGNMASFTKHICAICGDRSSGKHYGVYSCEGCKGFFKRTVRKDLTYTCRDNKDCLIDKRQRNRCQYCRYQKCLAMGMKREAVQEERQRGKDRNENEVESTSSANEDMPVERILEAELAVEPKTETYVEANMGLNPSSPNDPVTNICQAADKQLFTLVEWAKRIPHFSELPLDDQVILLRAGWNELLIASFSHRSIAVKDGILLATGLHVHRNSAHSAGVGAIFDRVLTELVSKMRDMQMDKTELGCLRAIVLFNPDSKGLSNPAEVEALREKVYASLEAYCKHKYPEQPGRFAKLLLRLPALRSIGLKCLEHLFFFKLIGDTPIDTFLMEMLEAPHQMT
How it was run: as §4

[19] = qHTS assay for small molecule activators of the p53 signaling pathway (AID 651743; active means well fitted activation curve with a large enough effect in the signal ratio, not every such curve was filed as active; the % refers to the signal ratio; further: series mostly up to about 92 µM; % of control where 0% means no effect); settings: HCT-116 p53RE-bla, beta-lactamase FRET ratio, 16 h; stronger effect = higher value
How it was run: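 Reporter: beta-lactamase driven by p53 response elements, stably integrated in HCT-116 cells. Cells seeded at 4,000/well, 5 h preincubation, compound (DMSO) 16 h at 37 C; B/G FRET substrate 2 h RT; fluorescence intensity read.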

[20] = qHTS assay for environmental chemicals that activate the Aryl hydrocarbon Receptor (AhR) signaling pathway (AID 651777); settings: 1A2-DRE human hepatoma cells, luciferase, 24 h; stronger effect = higher value; further: % of control where 0% means no effect; nearly all actives have a fitted effect of over 15% in size
How it was run: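 Stable CYP1A2 promoter/DRE-luciferase human hepatoma line treated 24 hr; One-Glo luminescence, 30 min RT.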

CC/C=C\C/C=C\C/C=C\C/C=C\C/C=C\CCCCCC(=O)O
inactive: activity change, negative = cytotoxicity [1] -18.6% [at 5 µM] | activation [2] -16.7% [at 5 µM] | activity change, negative = cytotoxic [3] -0.254% [at 3.42 µM] | activity change, negative = inhibition [4] -1.31% [at 3.42 µM] | activity change, negative = inhibition [5] -3.67% [at 4.27 µM] | Potency [6] | Potency [7] | activity change, negative = inhibition [8] -17.1% [at 3.26 µM] | max response [9] 0.0363% | activation [10] -9.65% [at 5 µM] | activation [11] -6.56% [at 5 µM] | activity change, negative = inhibition [12] -29.3% [at 5 µM] | activity change, negative = inhibition [13] 2.07% [at 5 µM]

CCCCC[C@H](O)CC(=O)CCc1ccc(O)c(OC)c1
active: Potency [7] 14.1 µM
inactive: outcome [1] | outcome [2] | outcome [3] | outcome [4] | outcome [5] | Potency [6] | outcome [8] | max response [9] 0.254% | outcome [10] | outcome [11] | outcome [12] | outcome [13]

CC(C)=CCC/C(C)=C/CC/C(C)=C/CO
inactive: outcome [14] | outcome [15] | outcome [16] | max response [18] 5.64% | activation [19] 1.11% | activation [20] 1.51%
-7.11%: max response [17]

CC(=O)[C@H]1[C@H](C#N)C[C@H]2[C@@H]3CC=C4C[C@@H](O)CC[C@]4(C)[C@H]3CC[C@@]21C
9.02%: max response [17]
inactive: outcome [14] | outcome [15] | outcome [16] | max response [18] -3.98% | activation [19] 0.753% and -1.56% | activation [20] -1.23% and 0.356%

Source: PubChem BioAssay (NCATS)
